Screening data: PubChem BioAssay, National Center for Advancing Translational Sciences (NCATS)
RE007 growth inh: qHTS Assay for Inhibitors of the HIV-1 protein Vpr; S. pombe RE007 Vpr strain, BacTiter-Glo ATP luminescence, 24 h; Potency, µM (highest dose often 92.2 µM), without a hit: at the top dose activity change, negative = less growth, most hits filed as inhibitors; 0.21% of 360,000 active; AID 651644, 2012; active = well fitted falling curve with a large enough effect; inconclusive = small, poorly fitted or top-dose-only effect; inactive = no such curve, though single readings can be large or run the other way; note: % is set by controls: 0 for no effect and ±100 for the full control effect; nearly all actives have a fitted effect of over 50% in size
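Fission yeast RE007 carrying one integrated HIV-1 vpr copy, seeded at OD 0.01 in PMG+AL medium with 23 nL pinned compound. Grown 24 h at 30 degrees; viability read by BacTiter-Glo luminescence after 5 min.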
NS1 inh: qHTS Assay for Inhibitors of Influenza NS1 Protein Function | 0.4% of 270,000 active | Potency, µM (doses to about 46.1 µM), for inactives: top-dose activity, positive = more growth; note: actives are rising curves; nearly all actives have a fitted effect of over 50% in size
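Recovery from NS1-induced slow growth read by OD600 in budding yeast switched to galactose assay medium (pH 6.0, -URA) at 1:100 dilution. Compound 23 nl per well; the matching strain lacking NS1 serves as control.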
SARS PLpro yeast: qHTS of Yeast-based Assay for SARS-CoV PLP; S. cerevisiae expressing SARS-CoV PLpro, growth rescue; Potency, µM (doses to about 32.9 µM), without a hit: top-dose activity, positive = growth rescue, actives largely listed as activators; 0.19% of 330,000 active; note: 0% is about no effect; nearly all actives have a fitted effect of over 55% in size
Pf growth 48h: Primary qHTS for delayed death inhibitors of the malarial parasite plastid, 48 hour incubation; P. falciparum luciferase growth in erythrocytes, 48 h; Potency, µM (highest dose often 28.7 µM), without a hit: at the highest dose activity change, negative = inhibition, usual class: inhibitors; 5.9% of 310,000 active; AID 504832, 2011; active = well fitted inhibition curve with a large enough effect; inconclusive = small, poorly fitted or top-dose-only effect, or another doubt; inactive = no such curve, though single readings can be large or run the other way; note: % is set by controls: 0 for no effect and ±100 for the full control effect
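Growth was read as firefly luciferase luminescence after a 48 h, 37 C, 5% CO2 exposure of compounds to reporter-bearing P. falciparum cultures (0.1% parasitemia, 2% hematocrit final) in Albumax-supplemented RPMI 1640.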
Pf growth 96h: Primary qHTS for delayed death inhibitors of the malarial parasite plastid, 96 hour incubation. P. falciparum luciferase reporter growth, 96 h. Potency, µM (top dose mostly 28.7 µM), without a hit: top-dose activity change, negative = inhibition, most hits filed as inhibitors. 6.9% of 320,000 active; active = well fitted inhibition curve with a large enough effect; inconclusive = small, poorly fitted or top-dose-only effect, or another doubt; inactive = no such curve, though single readings can be large or run the other way; note: % is set by controls: 0 for no effect and ±100 for the full control effect
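Readout is luminescence from an integrated firefly luciferase in P. falciparum. Red cells, 2% hematocrit and 0.05% parasitemia final, were cultured with compound through two parasite generations (96 hours) at 37 C, 5% CO2.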
* = called active by the depositor; ? = inconclusive; nt = no result given; [ ] = dose if it differs, or a comment. Only some compounds are listed: those with a hit (about 9.5% of all), similar ones and a draw of the others. Unless noted, calls come from the whole dose curve. Potency is the fitted concentration of half-maximal effect.

SMILES	RE007 growth inh	NS1 inh	SARS PLpro yeast	Pf growth 48h	Pf growth 96h
O=C(CN1CCCCC1)Nc1cccc([N+](=O)[O-])c1	-7.2%	2.7%	4.1%	0.0%	81.7%
CC(C)N(Cc1ccccc1)C(=O)CN1C(=O)NC2(CCCc3ccccc32)C1=O (stereo unspecified)	4.0%	11.6%	-1.5%	?	-21.1%
CC(Oc1ccc(Br)cc1)C(=O)Nc1ccc(N2CCOCC2)cc1N1CCOCC1 (stereo unspecified)	-2.6%	nt	-2.9%	11.7µM*	10.4µM*
Cc1ccc(CNCC(O)c2ccccc2)s1 (stereo unspecified)	-7.2%	3.6%	2.9%	11.7µM*	123.5%
CCCOc1ccc(NC(=O)C2CC(=O)N/C(=N/N=C(C)/C=C/c3ccc(N(C)C)cc3)S2)cc1 (stereo unspecified)	-13.7%	?	-11.8%	45.7%	?
Cc1sc2cc3c(c(C(=O)c4ccccc4)[n+]2c1C)-c1cccc2cccc-3c12	5.6%	-59.9%	-77.0%	0.828µM*	0.329µM*
CC1(C(=O)NCc2ccccc2Br)CCN1C(=O)CCc1ccc(Cl)cc1Cl (stereo unspecified)	-5.9%	nt	nt	nt	nt
C/C(=N\NC(=O)CCc1c[nH]c2ccccc12)c1cccc([N+](=O)[O-])c1	7.4%	5.8%	16.5%	30.0%	22.6%
COCCCn1c(SCC(=O)Nc2ccc(C(=O)OC)cc2)nc2ccccc2c1=O	9.5%	-13.1%	2.2%	8.28µM*	?
Cc1cc(C(=O)CC#N)c(C)n1-c1ccc(OC(F)F)cc1	5.1%	?	-2.5%	?	13.1µM*
CC(Oc1ccc2c3c(c(=O)oc2c1)CCC3)C(=O)NCCCn1ccnc1 (stereo unspecified)	2.7%	6.7%	0.2%	-14.6%	?
COc1ccccc1N=CC1=C(O)CC(c2ccccc2)CC1=O (stereo unspecified)	-18.1%	1.2%	-11.9%	12.8%	13.1µM*
O=C(O)/C=C\c1ccc(Cn2ccnc2)cc1	nt	nt	nt	2.1%[12.8 µM]	?
CC1CCN(c2nc3ccc(C(=O)N4CCN(Cc5ccc6c(c5)OCO6)CC4)cc3s2)CC1	-14.6%	8.8%	8.1%	nt	4.15µM*
Cc1ccc(NC(=S)Nc2ccc(Cl)c(Cl)c2)c(OC(F)F)c1	-23.5%	-27.6%	-89.6%	?	4.15µM*
O=C(Cc1csc(NC(=O)c2ccccc2)n1)NO	-4.0%	nt	0.0%	?	?
COc1cc(OC)c2c(N)c(C#N)c(C(F)(F)C(F)(F)F)nc2c1	-6.8%	-2.0%	9.0%	nt	42.4%
COc1cc(/C=C(\C#N)c2nc(-c3cc4ccccc4oc3=O)cs2)ccc1O	-9.0%	-7.2%	4.3%	-15.9%	?
Cc1c(C)c(C)c2[nH]c(-c3ccc4c(c3)OCO4)nc2c1C	-18.1%	-31.9%	-6.5%	2.33µM*	2.08µM*
C/C(O)=C(/N=O)C(=O)Nc1ccccc1	-14.1%	0.2%	-5.4%	0.6%	11.7µM*
O=C(CCSc1ccccn1)c1ccccc1	25.1µM*	nt	9.7%	0.4%	0.0%
CCn1c(SCCN2CCOCC2)nc2c1c(=O)n(C)c(=O)n2C	8.1%	17.5%	-7.0%	-6.5%	?
C[C@H](CO)N1C[C@H](C)[C@@H](CN(C)S(C)(=O)=O)Oc2ccc(NC(=O)NC3CCCCC3)cc2C1=O	11.1%	nt	-2.5%	nt	nt
Cc1cnc(C(=O)OC(C(=O)Nc2cc(C(F)(F)F)ccc2Cl)c2ccccc2)cn1 (stereo unspecified)	2.0%	-42.6%	-5.9%	14.7µM*	10.4µM*
O=C(Nc1ccccc1-c1nc2ccccc2[nH]1)c1ccc(S(=O)(=O)N2CCCCC2)cc1	14.1%	11.4%	-0.5%	?	2.94µM*
SMILES	RE007 growth inh	NS1 inh	SARS PLpro yeast	Pf growth 48h	Pf growth 96h
CN(C)S(=O)(=O)c1cccc(C(=O)NC2CCSc3ccccc32)c1 (stereo unspecified)	6.0%	-3.8%	-0.7%	?	11.7µM*
CC12CCC(C(=O)Nc3cccc(Cl)c3)(C(Br)C1=O)C2(C)C (stereo unspecified)	2.4%	-43.2%	-7.3%	?	14.7µM*
O=C(Cc1c(F)cccc1Cl)Nc1ccc(S(=O)(=O)NCC2CCCO2)cc1 (stereo unspecified)	14.5%	-6.6%	0.2%	-6.0%	0.0%
COc1cc2cc(CN(CCCN3CCOCC3)C(=O)Nc3ccc(F)cc3)c(=O)[nH]c2cc1OC	0.0%	-2.7%	0.0%	13.1µM*	39.9%
Fc1ccccc1N1CCN(CC2CCCCC2)CC1	-10.9%	17.0%	5.1%	34.8%	13.1%
COc1ccc([N+](=O)[O-])cc1NC(=O)Nc1ccc(OC)c(OC)c1	-20.2%	8.8%	0.5%	?	19.0%[5.75 µM]
O=c1cc2c(=O)oc3cc(O)c(O)oc3c2c(O)c1O	-2.8%	6.3%	1.4%	5.22µM*	8.28µM*
CCOC(=O)c1sc(=S)n(-c2ccccc2OC)c1N	0.9%	-67.1%	-26.0%	-14.2%	6.57µM*
COc1ccc(C(=O)NCCN2CCCC2)cc1[N+](=O)[O-]	7.1%	8.4%	-2.7%	?	2.62µM*
[Cl][In]([Cl])[Cl]	nt	nt	nt	7.57µM*	6.75µM*
N#Cc1cccc(NC(=O)c2cc(C3CCCCN3C(=O)c3ccc4c(c3)CCO4)on2)c1 (stereo unspecified)	27.7%	nt	nt	nt	nt
CN(C)c1ccc(C(CNC(=O)c2ccc(-c3ccccc3)cc2)N2CCOCC2)cc1 (stereo unspecified)	nt	nt	0.3%	13.1µM*	?
CCCc1ccc2oc(C(=O)N3CCC(C(N)=O)(N4CCCCC4)CC3)c(C)c2c1	5.2%	12.5%	7.2%	?	22.4%
CN1CCN(C(=O)COCc2cc(-c3ccc4c(c3)OCO4)on2)CC1	16.8%	0.5%	0.2%	32.0%	-11.0%
CC(=O)NC12CC3CC(C1)CC(C(=O)OCC(=O)Nc1c(F)cccc1F)(C3)C2	12.2%	nt	-2.2%	?	6.57µM*
C/C(=N\Nc1nc2ccccc2[nH]1)c1ccccn1	nt	-138.0%	-10.6%	2.94µM*	?
CCOC(=O)/C=C(\C)Sc1cc(=O)oc2ccccc12	23.2%	?	-37.3%	?	?
Cc1ccc(C)c(NC(=O)C(OC(=O)c2cnc(C)cn2)c2ccccc2)c1 (stereo unspecified)	14.3%	nt	-1.4%	12.0%	19.2%
O=C(c1ccc(Cl)c(S(=O)(=O)N2CCCCCC2)c1)N1CCN(c2ccccc2O)CC1	3.7%	9.4%	-2.2%	?	?
